# Legend:
# Test in all cases: SPOT peptide array binding signal intensity (averaged, normalized) (arbitrary units (background-subtracted, floor 0; scale differs between SH3 domains)); higher = stronger binding of the SH3 domain to the peptide
# AgAbp1 = biological target: AgAbp1
# Method in brief: (§1)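 Peptides were synthetic 15-mers on cellulose membranes, with every cysteine replaced by serine. They were incubated overnight at 4°C with GST-SH3 domains from four yeast species at 10 μg/ml in TBS-based blocking buffer. Binding signal, the replicate-averaged normalized and background-subtracted spot intensity, is in arbitrary units that differ between domains.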
# AgBbc1 = biological target: AgBbc1
# Method in brief: as §1
# AgBem1-D1 = biological target: AgBem1-D1
# Method in brief: as §1
# AgBzz1-D1 = biological target: AgBzz1-D1
# Method in brief: as §1
# AgBzz1-D2 = biological target: AgBzz1-D2
# Method in brief: as §1
# AgCyk3 = biological target: AgCyk3
# Method in brief: as §1
# AgFus1 = biological target: AgFus1
# Method in brief: as §1
# AgHof1 = biological target: AgHof1
# Method in brief: as §1
# AgHse1 = biological target: AgHse1
# Method in brief: as §1
# AgLsb1 = biological target: AgLsb1
# Method in brief: as §1
# AgLsb4 = biological target: AgLsb4
# Method in brief: as §1
# AgMyo5 = biological target: AgMyo5
# Method in brief: as §1
# AgNbp2 = biological target: AgNbp2
# Method in brief: as §1
# AgRvs167 = biological target: AgRvs167
# Method in brief: as §1
# AgSho1 = biological target: AgSho1
# Method in brief: as §1
# AgSla1-D1-D2 = biological target: AgSla1-D1-D2
# Method in brief: as §1
# AgSla1-D3 = biological target: AgSla1-D3
# Method in brief: as §1
# CaAbp1-D1 = biological target: CaAbp1-D1
# Method in brief: as §1
# CaAbp1-D2 = biological target: CaAbp1-D2
# Method in brief: as §1
# CaBbc1 = biological target: CaBbc1
# Method in brief: as §1
# CaBem1-D1 = biological target: CaBem1-D1
# Method in brief: as §1
# CaBzz1-D1 = biological target: CaBzz1-D1
# Method in brief: as §1
# CaBzz1-D2 = biological target: CaBzz1-D2
# Method in brief: as §1
# CaCyk3 = biological target: CaCyk3
# Method in brief: as §1
# CaFus1 = biological target: CaFus1
# Method in brief: as §1
# CaHof1 = biological target: CaHof1
# Method in brief: as §1
# CaHse1 = biological target: CaHse1
# Method in brief: as §1
# CaLsb1 = biological target: CaLsb1
# Method in brief: as §1
# CaLsb4 = biological target: CaLsb4
# Method in brief: as §1
# CaMyo5 = biological target: CaMyo5
# Method in brief: as §1
# CaNbp2 = biological target: CaNbp2
# Method in brief: as §1
# CaRvs167 = biological target: CaRvs167
# Method in brief: as §1
# CaRvs167-3 = biological target: CaRvs167-3
# Method in brief: as §1
# CaSho1 = biological target: CaSho1
# Method in brief: as §1
# CaSla1-D1-D2 = biological target: CaSla1-D1-D2
# Method in brief: as §1
# CaSla1-D3 = biological target: CaSla1-D3
# Method in brief: as §1
# ScAbp1 = biological target: ScAbp1
# Method in brief: as §1
# ScBbc1 = biological target: ScBbc1
# Method in brief: as §1
# ScBem1-D1 = biological target: ScBem1-D1
# Method in brief: as §1
# ScBzz1-D1 = biological target: ScBzz1-D1
# Method in brief: as §1
# ScBzz1-D2 = biological target: ScBzz1-D2
# Method in brief: as §1
# ScCyk3 = biological target: ScCyk3
# Method in brief: as §1
# ScFus1 = biological target: ScFus1
# Method in brief: as §1
# ScHof1 = biological target: ScHof1
# Method in brief: as §1
# ScHse1 = biological target: ScHse1
# Method in brief: as §1
# ScLsb1 = biological target: ScLsb1
# Method in brief: as §1
# ScLsb2 = biological target: ScLsb2
# Method in brief: as §1
# ScLsb3 = biological target: ScLsb3
# Method in brief: as §1
# ScLsb4 = biological target: ScLsb4
# Method in brief: as §1
# ScMyo3 = biological target: ScMyo3
# Method in brief: as §1
# ScMyo5 = biological target: ScMyo5
# Method in brief: as §1
# ScNbp2 = biological target: ScNbp2
# Method in brief: as §1
# ScPex13 = biological target: ScPex13
# Method in brief: as §1
# ScRvs167 = biological target: ScRvs167
# Method in brief: as §1
# ScSho1 = biological target: ScSho1
# Method in brief: as §1
# ScSla1-D1-D2 = biological target: ScSla1-D1-D2
# Method in brief: as §1
# ScSla1-D3 = biological target: ScSla1-D3
# Method in brief: as §1
# SpAbp1-D1 = biological target: SpAbp1-D1
# Method in brief: as §1
# SpBbc1 = biological target: SpBbc1
# Method in brief: as §1
# SpBzz1-D1 = biological target: SpBzz1-D1
# Method in brief: as §1
# SpBzz1-D2 = biological target: SpBzz1-D2
# Method in brief: as §1
# SpCyk3 = biological target: SpCyk3
# Method in brief: as §1
# SpHof1 = biological target: SpHof1
# Method in brief: as §1
# SpHof1-2 = biological target: SpHof1-2
# Method in brief: as §1
# SpHof1-3 = biological target: SpHof1-3
# Method in brief: as §1
# SpHse1 = biological target: SpHse1
# Method in brief: as §1
# SpLsb1 = biological target: SpLsb1
# Method in brief: as §1
# SpLsb4 = biological target: SpLsb4
# Method in brief: as §1
# SpMyo1 = biological target: SpMyo1
# Method in brief: as §1
# SpNbp2 = biological target: SpNbp2
# Method in brief: as §1
# SpPex13 = biological target: SpPex13
# Method in brief: as §1
# SpRvs167 = biological target: SpRvs167
# Method in brief: as §1
# SpSla1-D1-D2 = biological target: SpSla1-D1-D2
# Method in brief: as §1
# SpSla1-D3 = biological target: SpSla1-D3
# Method in brief: as §1
binder,measurement,setting,value
YLTRPLPSTPNEDSR,SPOT peptide array binding signal intensity,AgAbp1,7
same,SPOT peptide array binding signal intensity,AgBbc1,39.5
same,SPOT peptide array binding signal intensity,AgBem1-D1,≤ 0
same,SPOT peptide array binding signal intensity,AgBzz1-D1,17.5
same,SPOT peptide array binding signal intensity,AgBzz1-D2,≤ 0
same,SPOT peptide array binding signal intensity,AgCyk3,42
same,SPOT peptide array binding signal intensity,AgFus1,≤ 0
same,SPOT peptide array binding signal intensity,AgHof1,13.2
same,SPOT peptide array binding signal intensity,AgHse1,≤ 0
same,SPOT peptide array binding signal intensity,AgLsb1,96
same,SPOT peptide array binding signal intensity,AgLsb4,853
same,SPOT peptide array binding signal intensity,AgMyo5,2.25
same,SPOT peptide array binding signal intensity,AgNbp2,≤ 0
same,SPOT peptide array binding signal intensity,AgRvs167,404
same,SPOT peptide array binding signal intensity,AgSho1,1790
same,SPOT peptide array binding signal intensity,AgSla1-D1-D2,1
same,SPOT peptide array binding signal intensity,AgSla1-D3,≤ 0
same,SPOT peptide array binding signal intensity,CaAbp1-D1,11
same,SPOT peptide array binding signal intensity,CaAbp1-D2,7
same,SPOT peptide array binding signal intensity,CaBbc1,134
same,SPOT peptide array binding signal intensity,CaBem1-D1,≤ 0
same,SPOT peptide array binding signal intensity,CaBzz1-D1,42
same,SPOT peptide array binding signal intensity,CaBzz1-D2,12.5
same,SPOT peptide array binding signal intensity,CaCyk3,8
same,SPOT peptide array binding signal intensity,CaFus1,≤ 0
same,SPOT peptide array binding signal intensity,CaHof1,69.8
same,SPOT peptide array binding signal intensity,CaHse1,28.5
same,SPOT peptide array binding signal intensity,CaLsb1,≤ 0
same,SPOT peptide array binding signal intensity,CaLsb4,406
same,SPOT peptide array binding signal intensity,CaMyo5,≤ 0
same,SPOT peptide array binding signal intensity,CaNbp2,≤ 0
same,SPOT peptide array binding signal intensity,CaRvs167,144
same,SPOT peptide array binding signal intensity,CaRvs167-3,≤ 0
same,SPOT peptide array binding signal intensity,CaSho1,1020
same,SPOT peptide array binding signal intensity,CaSla1-D1-D2,≤ 0
same,SPOT peptide array binding signal intensity,CaSla1-D3,≤ 0
same,SPOT peptide array binding signal intensity,ScAbp1,3.5
same,SPOT peptide array binding signal intensity,ScBbc1,5
same,SPOT peptide array binding signal intensity,ScBem1-D1,≤ 0
same,SPOT peptide array binding signal intensity,ScBzz1-D1,6.5
same,SPOT peptide array binding signal intensity,ScBzz1-D2,14
same,SPOT peptide array binding signal intensity,ScCyk3,≤ 0
same,SPOT peptide array binding signal intensity,ScFus1,≤ 0
same,SPOT peptide array binding signal intensity,ScHof1,9.5
same,SPOT peptide array binding signal intensity,ScHse1,≤ 0
same,SPOT peptide array binding signal intensity,ScLsb1,20
same,SPOT peptide array binding signal intensity,ScLsb2,2.5
same,SPOT peptide array binding signal intensity,ScLsb3,3260
same,SPOT peptide array binding signal intensity,ScLsb4,706
same,SPOT peptide array binding signal intensity,ScMyo3,3
same,SPOT peptide array binding signal intensity,ScMyo5,≤ 0
same,SPOT peptide array binding signal intensity,ScNbp2,≤ 0
same,SPOT peptide array binding signal intensity,ScPex13,992
same,SPOT peptide array binding signal intensity,ScRvs167,417
same,SPOT peptide array binding signal intensity,ScSho1,3780
same,SPOT peptide array binding signal intensity,ScSla1-D1-D2,17.5
same,SPOT peptide array binding signal intensity,ScSla1-D3,1
same,SPOT peptide array binding signal intensity,SpAbp1-D1,≤ 0
same,SPOT peptide array binding signal intensity,SpBbc1,≤ 0
same,SPOT peptide array binding signal intensity,SpBzz1-D1,74.5
same,SPOT peptide array binding signal intensity,SpBzz1-D2,≤ 0
same,SPOT peptide array binding signal intensity,SpCyk3,150
same,SPOT peptide array binding signal intensity,SpHof1,2260
same,SPOT peptide array binding signal intensity,SpHof1-2,1610
same,SPOT peptide array binding signal intensity,SpHof1-3,776
same,SPOT peptide array binding signal intensity,SpHse1,1.75
same,SPOT peptide array binding signal intensity,SpLsb1,1
same,SPOT peptide array binding signal intensity,SpLsb4,2190
same,SPOT peptide array binding signal intensity,SpMyo1,60.2
same,SPOT peptide array binding signal intensity,SpNbp2,≤ 0
same,SPOT peptide array binding signal intensity,SpPex13,1.5
same,SPOT peptide array binding signal intensity,SpRvs167,777
same,SPOT peptide array binding signal intensity,SpSla1-D1-D2,9
same,SPOT peptide array binding signal intensity,SpSla1-D3,≤ 0

# Source: the supplement of paper PMC4466140
